Source: PubChem BioAssay AID1508600 (Functional Genomics Laboratory (NCATS/FGL), 2020)
In all, about 53,000 sequences went through this assay and about 3,700 (7%) were called active. Shown is part of a subset that was picked to be rich in actives. Values without a mark were called inactive.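 How the source made its calls: active means gene knockdowns whose robust z-score for IL-1 alpha signal is at least 2 or at most -2, so actives lie on both sides; inactive means the rest.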

Test: Components of the Cytosolic LPS Sensing Pathway: Gene Identification via Genome-wide siRNA Screen;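 further: robust z of the log signal after scaling to non-targeting control siRNA wells of the plate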
Conditions: RAW264.7 macrophages, IL-1a HTRF, actives lie on both sides, screened at 100 nM (by protocol), cells primed 5 h with Pam3CSK4 first
Procedure, shortened: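 Supernatant IL-1a by HTRF from RAW264.7 cells primed with Pam3CSK4 (5 hours) and transfected with LipidA (24 hour) after 48h siRNA knockdown at 100 nM; cell viability checked with CellTiter-Glo.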

Row | Sequence | z-score
1 | GGCAUGGCUGGCAAAAACATT against Ppp1r15a | -1.85
2 | GGUGAAACGGGAUGUUAACTT against Ppargc1b | -0.102
3 | GCUCCAUGAAUGUCCAACATT against Sphkap | -2.41 (active)
4 | GCCACUGUGUGGAAUAAAUTT against Cblif | 0.727
5 | GGGCUUAAGGAAUAAACCATT against Phtf2 | -0.317
6 | GGAAGUAGCCCAGAAGUGUTT against Rad51d | -0.337
7 | GGGUGAAGGUGAAUAUUUATT against Esm1 | -1.12
8 | GGGUACGUUCAAGUGCUUCTT against Agtpbp1 | 1.74
9 | GGUAGACACACACAUUCAUTT against Ampd3 | 0.633
10 | GGCUUUUGAGAAUUCAUUCTT against Kcna5 | 2.75 (active)
11 | CCAUUCUCUUUACCUCAAUTT against Rdh12 | -0.161
12 | GGGCUUACCGUAUAACUUUTT against Nptn | 1.4
13 | GGUAAAUGUGAAUGUAAGGTT against Ntn4 | 0.73
14 | GGUGGAACCCAAUGACACCTT against Cers5 | 1.21
15 | GGAACAAGAAGACUGUGAATT against Pcnt | -0.519
16 | AGUGAAACUAAACUGGAGUTT against 2610318N02Rik | 1.41
17 | GCUGUCCUUCUAUAACCCATT against Frmd5 | -1.68
18 | GGAGAGCCUUAUUCAUCGCTT against H2-DMb2 | -0.0566
19 | CCUACAGUAUGUGGCAGAUTT against Grb7 | -1.49
20 | GGGCUGUUUGUAGCAGAUUTT against Olfr1279 | -1.12
21 | GGACACCUCGAGAUUCUCUTT against Actl11 | -0.186
22 | GGAAUUUGUGGAGAAACUATT against Gabbr1 | -0.232
23 | GCUGGUAACAGAAUUUCUUTT against Aox2 | 0.515

Row | Sequence | z-score
24 | CCUUUGAACCUCUAACUUUTT against Xpnpep1 | 3.62 (active)
25 | CGACUAGAGUUGUGUGAUATT against Uqcrh | 0.834
26 | CGAGAAACAGAGUAUCAAGTT against Utp23 | 0.776
27 | GGCUCAAAGAAUAUGCCAATT against Rad54b | 0.99
28 | GGAGAUAGGAUUGCUUGCATT against Mthfd1l | -2.3 (active)
29 | GGACUCAUGUUCAACACAGTT against Dimt1 | -0.87
30 | GGGAAUUUAUGCAUUAGCATT against Kif2a | 0.111
31 | GGCUGGUACAAAGUUUUAGTT against Mpv17 | 2.55 (active)
32 | GCUCAGUUUCUCAUGAAACTT against Tespa1 | 0.206
33 | GGUCCAAGUAAUGAACUCATT against Olfr155 | -1.19
34 | GGAAAGAAGAAGAGUCUAATT against Nucb2 | 0.994
35 | GCUUCGAAGCAACAUCCGATT against Rims3 | -0.00729
36 | GGUGAUGACGAAGGAAUCCTT against Zfpm2 | -1.51
37 | CCUAACACUAGUCUCAGAATT against Olfr873 | 0.192
38 | GCUCGAUUGACCUCAUUCATT against Rhbdf2 | -2.45 (active)
39 | GGCAGUAGUUAGCAAAUAUTT against Ska1 | -1.24
40 | GGAGGAUGAGAUGAUGCCATT against Sez6l2 | -2.19 (active)
41 | GGCCUACGAACAGGUCAUGTT against Foxa2 | 0.0835
42 | GGUGAAGUCACUAAUCUUUTT against Prpf19 | 1.12
43 | GCCUUUGUGAGGAUUAAACTT against Fam83f | -0.000611
44 | GCCAAAACAUUUCAGAGCCTT against Hemk1 | -0.000768
45 | GGAACGUGUUCAAAAGAGUTT against Sos1 | 2.22 (active)
46 | GGGAGUUUCAGACCAGUGUTT against Atp5g3 | -0.097

Row | Sequence | z-score
47 | CCGGUCAAAAUUGAAAAGGTT against Bves | 0.666
48 | CCACUAUGUUCUCUGGAUATT against Llgl1 | -0.218
49 | GCUGAACCUAUGAGGGAGATT against Gpank1 | 0.809
50 | GGGAAAAAGAGCUUUUAGCTT against Helt | -0.552
51 | GGCCCAGCAGACAACUUUATT against Sgca | 0.797
52 | CCCACUGGUGUACGUGAUCTT against Bdkrb2 | 2.21 (active)
53 | GGUUACCCAACUUGAAGGATT against Parp16 | 1.37
54 | CCAUCUUGAAGAUUCGUUCTT against Olfr486 | -1.24
55 | GGAAGACCAGCAGUUAAGATT against Grb10 | -1.56
56 | GGGCAGAGUGAUGUUGUCATT against Gsdmd | -3.34 (active)
57 | CCAUCGGGAUUGACUAUGGTT against Dnajc27 | -0.878
58 | GCCAUAUAUCUGCUAUCAUTT against Clvs2 | 2.34 (active)
59 | GGACACAAGCCUAUUCCAATT against Rffl | 1.59
60 | GGAACUAACGGAAUUACUGTT against Arl3 | 0.951
61 | GGAGCAUAUAUAGAAUUAGTT against Mrps22 | 3.01 (active)
62 | GGAUAGACAGAAAUUCUCATT against Flot1 | 1.43
63 | CCCAAAUACUCCAAUUAUATT against Fzd3 | 0.289
64 | GCUGCAUUACAAGCCCAACTT against Zfp414 | -0.218
65 | GCAGAAUAGCUGAUGACAGTT against Galnt15 | -0.155
66 | GGAGUAGAUGACAACACUATT against Defb19 | -0.401
67 | GGCCUUAUCGGCAGAUAUUTT against Tmem44 | -1.24
68 | GGCAGAUAUUUAGAUGAUGTT against Pdyn | -0.932
69 | GGACUAUGCUGUCCAGAUCTT against Ntn1 | -0.432
